Data taken from PubChem BioAssay AID602248 (The Scripps Research Institute Molecular Screening Center, 2012).
Out of some 360,000 compounds screened, about 1,700 (0.47%) were called active. For the sample, actives were picked, then their nearest neighbours and some compounds at random. A number with no mark means an inactive call. Rule as the data show it: active = activation above about 15%; inactive = the rest.

experiment: counter-screen for M1 agonists: effect in parental CHO-K1 cells (AID 602248); settings: Fluo-8 calcium fluorescence, at 3 µM, hits give high values, scaled to maximal ATP response, vehicle zero;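 also: untransfected CHO-K1 host cells lacking M1 receptor as counterscreen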

SMILES	activation
COc1cc(C(=O)OCc2cc(=O)n3ccsc3n2)ccc1OC(C)C	1.63%
NC(=O)C1=C[C@H](c2csc3ccccc23)C[C@H](OCc2ccc(CO)cc2)O1	15.6% (active)
Cc1nn(CC2CC2)c(=O)n1N(C)c1ncc(C(F)(F)F)cc1Cl	1.05%
COc1ccc(CSc2nnnn2-c2ccc(O)cc2)cc1F	7.29%
Cc1cccc(CN2CCC(CNC(=O)Nc3ccc(F)c(Cl)c3)CC2)c1	29.2% (active)
Fc1ccccc1COc1ccccc1CNCc1ccncc1	4.4%
Cc1ccc2c(CN3CCN(S(=O)(=O)c4ccccc4C(F)(F)F)CC3)cc(=O)oc2c1	6.94%
O=C(CSc1ccc(-c2ccc(F)cc2)nn1)Nc1ccc2c(c1)OCCO2	6.26%
NC(=O)C1=C[C@@H](c2csc3ccccc23)C[C@@H](OCc2ccc(CO)cc2)O1	5.09%
COc1cccc2c1C(=O)c1c(O)c3c(c(O)c1C2=O)CC(O)(C(C)=NNC(=O)c1ccc(Cl)c(Cl)c1)CC3OC1CC(N)C(O)C(C)O1 (stereo not given)	7.82%
CN(C(=O)CN(CCO)CC(=O)N(C)C(C)(C)Cc1ccccc1)C(C)(C)Cc1ccccc1	30.2% (active)
O=C(CCCOc1ccccc1)Nc1cccc(C(=O)O)c1	0.45%
O=C(COC(=O)c1cncc(Br)c1)Nc1ccc(S(=O)(=O)N2CCOCC2)cc1	0.85%
CCN1/C(=C\c2ccc3ccccc3[n+]2CC)Sc2cc(C)ccc21	22.8% (active)
CS(=O)(=O)N(CC(=O)Nc1ccc(F)cc1F)c1cccc([N+](=O)[O-])c1	0.11%
CC1CCc2[nH]c3ccc(C(=O)N(C)CC(=O)Nc4cccc(F)c4)cc3c2C1 (stereo not given)	2.26%
COCCN(C(=O)CCC(=O)Nc1nccs1)C(C(=O)NCCC(C)C)c1ccc(F)cc1 (stereo not given)	0.22%
CC12CN3CC(C)(CN(C1)C3c1ccc(Cl)cc1Cl)C2=O (stereo not given)	-0.45%
CCCCc1ccc(S(N)(=O)=O)cc1	1.03%
Cc1ccc(Cn2c(C)c(C(=O)NCc3ccccc3C(F)(F)F)sc2=O)cc1	0.82%
N#CC1(Nc2ccc(-c3ccc(Cl)cc3)cc2)CCCC1	0.41%
COC(=O)c1ccc(SCc2ccccc2)nc1	-0.21%
COc1ccc(Br)cc1CN(C)CC(=O)Nc1cc([N+](=O)[O-])ccc1OC	0.64%

SMILES	activation
COc1ccc(C2(C)NC(=O)N(CC(=O)c3ccc4c(c3)OCO4)C2=O)cc1 (stereo not given)	9.33%
COc1ccc(S(=O)(=O)N2CCOCC2)c(C)c1C	0.55%
N=c1n(Cc2ccc(Cl)cc2)c2ccccc2n1CC(O)c1ccco1 (stereo not given)	1.71%
Cc1cc(C)c(/C=C2\C(=O)Nc3ccccc32)[nH]1	24.4% (active)
O=C(NCc1ccco1)c1cccc(-c2ccc3nncn3c2)c1	0.29%
Cc1cc(OCC(=O)NC2CCN(C)CC2)ccc1[N+](=O)[O-]	23.7% (active)
COC(=O)[C@@H]1C[C@@]2(O)[C@H](O)[C@H](O)[C@H](O)C[C@H]2N1Cc1ccc(C)s1	0.11%
Cc1nc(Cl)c(C#N)c2c1CCCC2	0.61%
CC(=O)c1ccc(NC(=O)C(C)NCc2ccc(Cl)cc2)cc1 (stereo not given)	0.45%
O=C(O)C(NS(=O)(=O)c1cccc2nsnc12)c1ccccc1 (stereo not given)	0.41%
O=C(NNC(=S)NC(=O)c1cn(-c2ccccc2)nc1-c1ccccc1)c1ccncc1	29.6% (active)
Cc1cc(CN(C)C(=O)c2cc(COc3ccc(C)c(C)c3)on2)n[nH]1	1.86%
CN(C)c1ccc(/C=N/NC(=O)c2ccc(Cn3cc(Br)cn3)o2)cc1	0.99%
COc1ccc(C(=O)CSc2nnnn2C)c(OC)c1	-0.15%
CCCc1nc(-c2ccccc2O)n(-c2ccccc2)n1	-0.09%
Cc1ccc(S(=O)(=O)N2CCCC(C(=O)N3CCN(C)CC3)C2)cc1 (stereo not given)	1.9%
COc1ccc2c(c1)[C@H]1[C@H](CO2)[C@H](c2ccccc2)[C@]2(C)C(=O)Nc3cc(F)c(F)cc3C(=O)N12	0.27%
COc1cc(NC(=O)Nc2ccc(C)cc2)cc([N+](=O)[O-])c1	15.6% (active)
COc1cc(OC)cc(C(=O)OCC(=O)Nc2sccc2C(N)=O)c1	9.07%
COc1ccc(NC(=O)Nc2ccc3nsnc3c2)cc1	19.9% (active)
Cc1ccc(/C=C(\C#N)C(=O)Nc2cccc3ncccc23)o1	2.57%
O=C(c1c(Cl)cccc1Cl)N1CCN(c2cccc3[nH]ccc23)CC1	2.17%
O=c1c2ccccc2c(-c2ccc(Br)cc2)nn1Cc1ccccc1	0.4%

SMILES	activation
CC(C)NC(=O)C1(C)CCCCN1Cc1cccc(C(F)(F)F)c1 (stereo not given)	-0.34%
Nc1cc(=O)n(Cc2ccccc2)c(=O)n1Cc1ccccc1	0.11%
CN(C(=O)CC1C(=O)NCCN1Cc1ccc2ccccc2c1)C1CCOCC1 (stereo not given)	0.91%
CC(C)(C)S(=O)(=O)N1Cc2cc(CO)cc(CCO)c2[C@H]1CCO	0.36%
Cc1c(Cl)c([N+](=O)[O-])nn1CCCC(=O)NC(C)c1ccccc1 (stereo not given)	-0.09%
CN(Cc1cccnc1)C(=O)c1cc(COc2ccc3ncccc3c2)on1	17.9% (active)
Cc1ccccc1NC(=S)NC(=O)Cc1ccc(Cl)cc1	21.2% (active)
COc1ccc(-c2n[nH]c(C)c2-c2ccccc2OC)c(O)c1	15.4% (active)
COc1cncc(-c2cnc3sc(NCCc4ccccn4)nn23)c1	0.67%
O=C(Nc1ccc(Cl)cc1)Nc1ccc(Oc2cccnc2)nc1	15.9% (active)
O=C(NCCc1ccccn1)c1cc(C(=O)C2CCCCC2)c[nH]1	0.74%
COc1ccc(OC)c(S(=O)(=O)Nc2ccccc2F)c1	0.21%
CC(C)(C)C(=O)NNC(=O)c1ccc(Oc2cc(Cl)cc(Cl)c2)o1	0.25%
O=C1NC[C@H](CCCCN2C[C@H](Cc3ccc(O)cc3)N(CCc3ccccc3)C(=O)C2=O)N(CCc2ccccc2)C1=O	0.62%
COc1ccc(-c2[nH]ncc2CN(C)Cc2c(C)n[nH]c2C)c(OC)c1	1.07%
COC(=O)COc1ccc2c(=O)c(Oc3ccccc3Br)coc2c1	0.1%
Cc1cccc(C)c1NC(=S)N(Cc1cccnc1)Cc1ccccc1Cl	19.6% (active)
COc1ccc(OCC(=O)OCC(=O)Nc2ccc(S(=O)(=O)N3CCCCC3)cc2)cc1	0.75%
COc1cc(C(=O)NCc2ccc3c(c2)cc(C)n3C)cc(OC)c1OC	-0.48%
Cc1scc(C(=O)NNC(=S)NCc2ccccc2)c1C	1.16%
O=C(O)/C=C/c1ccc(S(=O)(=O)N2CCCCCC2)cc1	-0.04%
CCSC1=NCCN1S(=O)(=O)c1ccc(F)cc1	0.73%
CC(=O)N1CCC(N(C(=O)Nc2ccc(Cl)cc2)C(C)C)CC1	1.09%

SMILES	activation
CC(NC(=S)Nc1ccc(S(N)(=O)=O)cc1)c1ccc2c(c1)OCO2 (stereo not given)	0.36%
C=CCNC(=O)/C=C/c1ccc(C(C)C)cc1	-0.17%
CCCOc1cc(C)c(S(=O)(=O)n2nnc3ccccc32)cc1C	0.16%
Cc1ccc(S(=O)(=O)n2cccc2CO)cc1	-0.4%
CCCOCC(O)CC(CC)C(=O)NNC(=S)Nc1ccccc1 (stereo not given)	0.03%
CC(OC(=O)CN1C(=O)C2CCCCC2C1=O)C(=O)Nc1ncc(Cl)cc1Cl (stereo not given)	0.87%
COc1cc(/C=C/C(=O)O)cc(S(=O)(=O)Nc2ccccc2C(=O)NCCc2ccccc2)c1OC	-0.11%
COc1ccc(S(=O)(=O)NNC(=O)Nc2ccc(C)cc2)c(OC)c1	0.08%
Cc1cc(F)ccc1S(=O)(=O)Nc1ncnc2scc(-c3ccc(F)cc3)c12	0.74%
C=CC(=O)OCCOCCOCCOCCOC(=O)C=C	0.44%
CCN(CC)CCCC(C)n1c2nc(=O)[nH]c(=O)c-2nc2cc(Cl)ccc21 (stereo not given)	150% (active)
CSc1nc(C)nc2c1c(=O)n(C)c(=O)n2C	-0.23%
CCSc1nsc(NC(=O)Nc2cccc(C(C)=O)c2)n1	16.5% (active)
O=C(NNC(=S)NCc1ccccc1)c1ccc(OC(F)F)cc1	15.8% (active)
CCCc1ccc(OCC(=O)NNC(=S)NC(=O)c2ccco2)cc1	7.19%
COc1ccc(NC(=O)CSc2ccc(-c3ccco3)nn2)c(OC)c1	0.21%
COc1cc(OC)c(S(=O)(=O)Nc2ccccc2C(=O)O)cc1S(=O)(=O)Nc1ccccc1C(=O)O	15.1% (active)
COCCCNC(=S)NC(=O)c1ccc([N+](=O)[O-])cc1	0.19%
N#Cc1c(-c2ccccc2)c(-c2ccccc2)n[nH]c1=O	-0.04%
COc1ccc([C@H]2C[C@@H](n3cc(COC(=O)c4ccccc4)nn3)[C@H](O)CN2C(=O)c2cccs2)cc1	4.74%
O=C(CSc1ccc(-c2ccco2)nn1)Nc1cccc(F)c1	16.7% (active)
